Test results published in PubChem BioAssay AID1053144 (Broad Institute, 2014).
Among all 3,400 compounds or so, about 160 (4.7%) were called active.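 Rule for the calls: active = fitted curve reaches 30% activation at a concentration no higher than the top valid tested dose, luminescence rising; inconclusive = no clear call, values can overlap the other calls; inactive = signal moving opposite to the expected increase, plus the rest.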 A selection follows. Results with a measured potency or affinity are listed apart.

Assay: Wnt/beta-catenin signaling activators, dose response, cell-based, iPS-derived NPC, luciferase, Wnt3a, cherry-pick (AID 1053144);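 note: Wnt3a stimulus is conditioned medium from Wnt3a-transfected mouse L cells at 5% in well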
Settings: NPC TCF/LEF luciferase reporter, Wnt3a EC25, 24 h; series mostly up to 26 µM

activation, inactive:
O=C(Nc1cccc(-c2ccc(N3CCOCC3)nn2)c1)c1ccc([N+](=O)[O-])cc1
Cc1ccc(C(=O)Nc2cccc(-c3ccc(N4CCOCC4)nn3)c2)cc1
N/C(=N\OC(=O)c1ccc(Cl)cc1Cl)c1cccnc1
COc1ccc(C(=O)Nc2cccc(C)c2)cc1
CN(C)Cc1c(C(=O)Nc2ccccc2)[nH]c2ccccc12
CC1CCN(C(=O)CNC(=O)c2ccc(Br)o2)CC1
COc1cccc(/C=C/c2ccccn2)c1O
COc1ccccc1NC(=O)COc1ccccc1C(=O)c1cnn(-c2ccccc2)c1
O=C(c1cnn(-c2cccc(F)c2)c1)c1ccccc1O
CC(O)C(NS(=O)(=O)c1ccc(Cl)cc1)C(=O)OCCOc1ccc(F)cc1 (stereo not drawn)
Cc1cnc(NC(=O)c2sc(Nc3ccccc3)nc2N)o1
CC(C)NC(=O)N(C)C[C@H]1Oc2ccc(NC(=O)Nc3ccccc3)cc2C(=O)N([C@H](C)CO)C[C@@H]1C
COc1cccc(CSc2nc3ccccc3[nH]2)c1
COc1cc2sc3cc(NCc4ccc(C)o4)ccc3c(=O)c2cc1OC
CCOC(=O)C1=C(Nc2ccc(OC)cc2)OCC1=O
COc1ccc(Nc2n[nH]c(C)c2[N+](=O)[O-])cc1
CCOc1ccc(C(=O)N(CC(=O)Nc2cccc(C)c2C)CC2CCCO2)cc1OC (stereo not drawn)
COc1ccc(-c2nnc(-c3cccnc3)o2)cc1
COc1ccc(S(=O)(=O)N2CCOCC2)cc1NC(=O)c1ccc2c(c1)OCCO2
C#CCOC(=O)CCCC(=O)Nc1ccccc1OC
C=CCn1c(C)nc2c(sc3nc4c(cc32)COC(C)(C)C4)c1=O
COc1cc(/C=N/Nc2ccc(C(F)(F)F)cn2)ccc1O
CCOc1ccc(/C=N/NC(=O)Cn2ccnc2C)cc1
O=C1NC(c2ccccc2Cl)=N/C1=C/c1ccco1
c1ccc(-c2cn(CC3CCCCC3)nn2)cc1
O=c1oc(CCCO)cc2ccc(C#Cc3ccsc3)cc12
COc1cc(C#Cc2ccc3cc(CCO)oc(=O)c3c2)cc(OC)c1
CCOC(=O)C1(Cc2cccc(OC)c2)CCCN(C(=O)c2ccccc2C)C1 (stereo not drawn)
Brc1ccsc1/C=N/Nc1ccccc1
Cc1cccc(C(=O)c2c(N)sc3c2CCCC3)c1
CC(=O)Nc1ccc(NC(=O)CN(c2ccccc2Cl)S(C)(=O)=O)cc1
CC(C)OC(=O)c1ccc2nc3ccccc3nc2c1
O=C(c1ccccc1)c1ccc(-c2ccc(O)cc2)cc1
Cc1nc(C)c(-c2csc(Nc3cccc(O)c3)n2)s1
O=C(Nc1nc2ccccc2[nH]1)c1cccc(Cl)c1
COc1cccc(NC(=O)c2cccc(Cl)c2)c1
O=C(CSc1nncs1)NCCCc1ccccc1
Cc1nc(-c2ccc(NC(=O)c3ccccc3Br)cc2)cs1
CC1=CC(=C2C(=O)c3ccccc3C2=O)C=C(C)N1Cc1ccco1
CCCC(=O)Nc1sc(C(=O)Nc2cccc(N)c2)c(C)c1C(=O)OC
COC(=O)c1c(NC(C)=O)sc(C(=O)Nc2ccccc2F)c1C
CCCc1nc2oc3c(NCC(C)O)ncnc3c2c2c1CCCC2 (stereo not drawn)
Cc1ccsc1C(=O)OCC(=O)c1ccc[nH]1
Cc1ccsc1C(=O)OCC(=O)N(C)C1CCCCC1
Cc1ccnc(NC(=O)C2COc3ccccc3O2)c1 (stereo not drawn)
CC(=Nc1ccc(C)cc1)c1sc2ccccc2c1O
CC(=Nc1ccccc1O)c1sc2ccccc2c1O
CCCC(=O)Nc1ccc(C#Cc2ccccc2)cc1
O=C(NN1C(=O)C2C3c4ccccc4C(c4ccccc43)C2C1=O)C1CC1 (stereo not drawn)
O=C(O)CC(CN1C(=O)c2ccccc2C1=O)c1ccccc1 (stereo not drawn)
c1ccc(-c2noc(C3CCCCC3)n2)nc1
Nc1ccc2c(c1)C(=O)c1ccccc1C2=O
CCc1ccc(NC2=CC(=O)C(=O)c3ccccc32)cc1
CC(C)NC(=O)c1cc(-c2ccc3c(c2)OCO3)on1
Cc1ccc(S(=O)(=O)N2CCN(C(=O)Cn3c(=O)cnc4ccccc43)CC2)c(C)c1
COc1ccccc1CN(C)C(=O)C1COc2ccccc2O1 (stereo not drawn)
Cc1ccc(/C=C/C(=O)Nc2cc(C)on2)cc1
CC(=O)Nc1ccc(C(=O)COC(=O)C2CC2)c(F)c1
CCCC(=O)Nc1ccc(C(=O)COC(=O)C2CC2C)cc1 (stereo not drawn)
Cc1ccc(OCC(=O)O/N=C(\N)c2ccccn2)cc1C
COc1ccc2nc(Nc3ccccc3OC)sc2c1
COc1ccccc1-c1nc(COc2ccc(Cl)cc2Cl)no1
Cc1cc(Cl)ccc1OCc1nnc(-c2ccccc2C)o1
CCOc1ccc(NC2c3ccccc3C(=O)N2c2ccc(Cl)cn2)cc1 (stereo not drawn)
O=C(CN1C(=O)CCC1=O)Nc1nc(-c2ccc3ccccc3c2)cs1
CCN(CC)S(=O)(=O)c1ccc(O)c(NC(=O)COc2ccc(S(=O)(=O)N3CCOCC3)cc2)c1
O=C1NC(=Nc2ccccc2)S/C1=C/c1cccs1
Cc1ccc(N/C=C2/Sc3ccccc3NC2=O)cc1
COC(=O)[C@@H](Cc1c[nH]c2ccccc12)NC(=O)c1ccc2c(c1)OCO2
CCCCNC(=O)C1CC(c2cccc(F)c2)=NO1 (stereo not drawn)
COc1ccc(CNC(=O)C(=O)NCC(c2ccco2)N2CCOCC2)cc1 (stereo not drawn)
O=C(COc1ccc(Cl)cc1Br)NC(=O)NC1CCCC1
Cc1ccc(C(=O)Nc2ccc3c(c2)OCO3)cc1Cl
O=C(NCCc1c[nH]c2ccccc12)c1cc(Cl)c2c(c1)OCO2
O=C(Nc1ccc(F)cc1F)c1cc2ccccc2oc1=O
COc1ccc(/C(N)=N/OC(=O)C2CCCCC2)cc1
Cc1ccc(NC(=O)c2sccc2C)cc1[N+](=O)[O-]
Cc1cccnc1NC(=O)c1cc2ccccc2oc1=O
